Four compounds from PubChem BioAssay can be followed below.

Assay [1] is described as follows: compounds altering viability of human ES cells (AID 493140; call rule not given here;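 also: cells exposed to compounds for four days before counting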). Particulars: human embryonic stem cell survival screen; stronger effect = higher value.
Assay [2] is described as follows: P. berghei load reduction in hepatocytes – cell-based, HepG2, luciferase luminescence, HepG2 viability, primary screen (AID 624349; in the data active = parasite load remaining mostly below about 12%, no sharp cut-off; inactive = mostly above about 10%;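 also: 100% = mean of DMSO negative control wells on the same plate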). Particulars: P. berghei liver stage in HepG2, luciferase luminescence, concentration not given here; parasite load remaining: stronger effect = lower value; viability: measured here: HepG2 viability without parasites.
Assay [3] in a line: Wnt pathway potentiators raising nuclear beta-catenin – imaging, WNT3A-conditioned medium, mouse C2C12, NPC library, primary screen (AID 1117326; in the data active = nuclear beta-catenin stimulation mostly above about 4.2%, no sharp cut-off; inactive = mostly below about 10%). Particulars: stronger effect = higher value.
Assay [4] is described as follows: stimulators of insulin release from INS-1E, primary screen, cell-based, 5 mM glucose, NPC library (AID 1117329;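 active = compound raises insulin release from rat beta cells at 5 mM glucose, no numeric limit stated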). Particulars: rat INS-1E insulin secretion, at 10 µM, stronger effect = higher value.
Assay [5] in a line: growth inhibition of GSK3B-pretreated HCT116 cells – cell-based, CellTiter-Glo, 0.2 to 20 µM (AID 1117336;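 active = compounds lowering colon cancer cell viability after pretreatment blocking the GSK3B kinase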). To be noted: HCT116 viability after GSK3B inhibitor, at 20 µM, stronger effect = higher value.
The nature of assay [6]: inhibition of endothelial tube formation, primary screen, imaging, VEGF stimulated, CD31 staining, tube area, NPC library (AID 1117340;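 active = compound that reduces growth-factor-driven endothelial tube area in a mixed cell culture, no cutoff stated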). Particulars: VEGF-stimulated ADSC/ECFC co-culture, at 10 µM, stronger effect = higher value.
Assay [7] is described as follows: GLP1 release stimulators, primary, NCI-H716, NPC library (AID 1117341;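 active = compound raises GLP1 secretion from the human gut endocrine cells, with no numeric limit stated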). To be noted: NCI-H716 cells, at 10 µM, stronger effect = higher value.
Assay [8] in a line: HCT116 colon cancer cell growth inhibition, primary screen, CellTiter-Glo luminescence, NPC library (AID 1117342;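 active = compounds that lower survival of HCT116 colon cancer cells in the luminescence readout, no numeric limit stated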). Particulars: at 20 µM (top of the series). (ATP-based viability assays read luminescence as a measure of living cells.)
A short description of assay [9]: reduced SW480 viability measured with CellTiter-Glo, NPC library, primary (AID 1117343;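 active = compounds that lower viability of the colon cancer cells in the luminescence readout, with no numeric limit stated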). To be noted: CellTiter-Glo luminescence; at 20 µM (top of the series) unless noted.
A short description of assay [10]: NPC library primary testing for decreased DLD-1 cell viability via CellTiter-Glo (AID 1117346;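 active = compounds that lower survival of DLD-1 colon cancer cells in the luminescence readout, no cutoff given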). Particulars: DLD-1 viability, CellTiter-Glo luminescence; at 20 µM (top of the series).
Assay [11] can be described thus: viability loss with induced miR-34 in A549 – imaging, A549 dox-inducible miR-34, nuclei and caspase counts, primary screen (AID 1347080;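 active = compounds whose cell count with miR-34 switched on is under 0.7 times the count with it off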). Particulars: A549 miR-34 inducible, Hoechst nuclei count, 48 h.
Assay [12] can be described thus: MELAS cybrid and Rieske KO viability enhancers – cell-based, MELAS cybrids, Rieske KO mouse fibroblasts, CellTiter-Glo, primary screen (AID 1508586).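 Also: z relative to plate mean and SD of compound and empty wells.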 Particulars: low glucose.
Assay [13] has as its target NAD(+) hydrolase SARM1 (Homo sapiens) (UniProt Q6SZW1). Kind of assay: blocking NAD cleavage by SARM1 SAM-TIR – cell lysate, NAD-Glo luminescence (AID 1508614;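 active = compound whose remaining NAD level is above about 45 nM, limit read from the data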;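 also: higher remaining NAD means stronger inhibition of SARM1 NADase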). To be noted: SAM-TIR HEK293T lysate NADase, at 1 µM, stronger effect = higher value.
Assay [14] addresses Mitogen-activated protein kinase 7 (Homo sapiens) (UniProt Q13164). The assay is described as follows: Gal4-ERK5 driven luciferase induction – cell-based, HTS, primary screen (AID 1508626;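 active = luciferase signal above three times the same-plate solvent-only control wells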;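 also: luciferase driven by Gal4-ERK5 fusion binding five Gal4 sites before minimal TATA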). To be noted: HeLa Gal4-ERK5 transactivation, 18 h, at 5 µM, stronger effect = higher value.
The nature of assay [15]: galactose survival enhancers in mitochondrial complex I cybrids – cell-based, galactose medium, ATP luminescence, primary screen (AID 1645843;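 active = z-score of at least 1.8 in each of two replicates, scored against plate mean and spread of sample wells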;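 also: positive z means more ATP and so rescue of galactose-driven cybrid death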). Particulars: complex I mutant cybrid cells, 72 h, stronger effect = higher value.
The target of assay [16] is ATP-dependent translocase ABCB1 (Homo sapiens) (UniProt P08183). The assay is described as follows: P-glycoprotein substrate transport blockade – cell-based (AID 377; in the data active = fluorescence slope change above about 50%). To be noted: MDR1-expressing cells, fluorescent substrate accumulation slope; stronger effect = higher value; concentration not given here.
[17] abbreviates: stronger effect = lower value, cell number ratio, induced over uninduced.
[18] abbreviates: measured here: relative caspase fold change +Dox/-Dox.
[19] abbreviates: measured here: total cells with miR-34 induction, stronger effect = lower value.
The mark [20] stands for this setting: measured here: total cells without miR-34 induction.
Setting [21] is: MELAS cybrid survival, CellTiter-Glo 48 h, stronger effect = higher value.
Setting [22] is: Rieske KO mouse fibroblast survival, CellTiter-Glo 72 h.

One may read the viability as a read-out of living cells in per cent, often relative to untreated cells.

SMILES strings stand for the structures. Several values for one entry are separate records, joined by “and”; a condition that tells them apart may be missing. Equal entries are not always repeated. Inconclusive results are not listed. Activity calls are given as the source filed them.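 The calls were made as follows, unless noted: active = mean z-score across replicates of 1.96 or higher in either the MELAS or the Rieske mutant cell line; inactive = the rest.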

Chain of NAD(+) hydrolase SARM1 (Homo sapiens) (Q6SZW1 whole entry, looked up, the tested form may be a part): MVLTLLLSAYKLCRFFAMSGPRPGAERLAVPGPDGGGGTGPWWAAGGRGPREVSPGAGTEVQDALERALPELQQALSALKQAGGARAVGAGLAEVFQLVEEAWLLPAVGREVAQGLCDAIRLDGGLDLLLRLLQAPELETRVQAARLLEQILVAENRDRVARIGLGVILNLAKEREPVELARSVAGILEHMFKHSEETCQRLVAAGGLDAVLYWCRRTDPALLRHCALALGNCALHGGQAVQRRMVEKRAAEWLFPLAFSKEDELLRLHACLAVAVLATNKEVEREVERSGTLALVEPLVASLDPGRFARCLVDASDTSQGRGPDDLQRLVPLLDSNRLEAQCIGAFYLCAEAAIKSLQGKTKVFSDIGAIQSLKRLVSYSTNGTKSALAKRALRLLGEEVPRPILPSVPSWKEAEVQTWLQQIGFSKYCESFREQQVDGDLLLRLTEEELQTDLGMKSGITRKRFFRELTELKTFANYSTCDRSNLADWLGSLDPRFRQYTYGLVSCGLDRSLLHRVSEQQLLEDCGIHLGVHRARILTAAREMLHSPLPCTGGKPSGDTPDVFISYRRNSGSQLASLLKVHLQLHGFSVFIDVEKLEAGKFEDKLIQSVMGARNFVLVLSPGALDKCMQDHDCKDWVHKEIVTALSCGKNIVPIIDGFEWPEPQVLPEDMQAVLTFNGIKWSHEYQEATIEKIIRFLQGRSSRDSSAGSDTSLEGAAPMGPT
Chain of ATP-dependent translocase ABCB1 (Homo sapiens) (P08183 whole entry, looked up): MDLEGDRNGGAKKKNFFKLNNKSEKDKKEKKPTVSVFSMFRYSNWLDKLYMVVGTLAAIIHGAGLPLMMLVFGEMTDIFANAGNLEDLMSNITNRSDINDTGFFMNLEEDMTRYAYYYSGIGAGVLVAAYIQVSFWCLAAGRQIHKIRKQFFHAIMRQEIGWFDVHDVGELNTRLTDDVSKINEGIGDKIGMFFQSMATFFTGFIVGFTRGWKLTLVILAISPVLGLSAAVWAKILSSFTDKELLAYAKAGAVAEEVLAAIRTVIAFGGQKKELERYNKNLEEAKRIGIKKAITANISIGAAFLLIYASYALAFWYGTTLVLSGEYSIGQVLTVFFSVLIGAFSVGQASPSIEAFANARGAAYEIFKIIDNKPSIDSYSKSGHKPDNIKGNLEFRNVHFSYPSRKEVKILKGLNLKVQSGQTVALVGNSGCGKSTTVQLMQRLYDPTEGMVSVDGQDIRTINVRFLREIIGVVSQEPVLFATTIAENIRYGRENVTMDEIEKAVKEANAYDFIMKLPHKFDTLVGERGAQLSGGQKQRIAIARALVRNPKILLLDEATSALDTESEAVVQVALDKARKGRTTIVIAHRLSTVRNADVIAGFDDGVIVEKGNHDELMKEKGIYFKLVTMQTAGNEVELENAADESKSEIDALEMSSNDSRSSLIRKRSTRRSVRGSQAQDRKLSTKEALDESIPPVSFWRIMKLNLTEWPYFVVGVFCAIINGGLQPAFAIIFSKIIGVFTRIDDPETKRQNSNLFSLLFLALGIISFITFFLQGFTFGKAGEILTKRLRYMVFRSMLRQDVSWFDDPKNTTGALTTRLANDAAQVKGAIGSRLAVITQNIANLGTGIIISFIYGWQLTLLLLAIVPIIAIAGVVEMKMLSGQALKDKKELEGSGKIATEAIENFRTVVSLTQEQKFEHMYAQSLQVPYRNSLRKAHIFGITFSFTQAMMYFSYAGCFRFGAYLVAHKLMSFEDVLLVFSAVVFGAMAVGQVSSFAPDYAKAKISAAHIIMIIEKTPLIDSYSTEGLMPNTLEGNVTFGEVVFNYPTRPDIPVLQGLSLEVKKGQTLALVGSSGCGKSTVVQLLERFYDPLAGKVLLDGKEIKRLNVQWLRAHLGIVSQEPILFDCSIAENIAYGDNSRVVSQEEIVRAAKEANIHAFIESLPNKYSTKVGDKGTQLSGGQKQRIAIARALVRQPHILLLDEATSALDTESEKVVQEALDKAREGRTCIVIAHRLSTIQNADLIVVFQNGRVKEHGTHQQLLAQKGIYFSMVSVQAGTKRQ
Chain of Mitogen-activated protein kinase 7 (Homo sapiens) (Q13164 whole entry, looked up, the tested form may be a part): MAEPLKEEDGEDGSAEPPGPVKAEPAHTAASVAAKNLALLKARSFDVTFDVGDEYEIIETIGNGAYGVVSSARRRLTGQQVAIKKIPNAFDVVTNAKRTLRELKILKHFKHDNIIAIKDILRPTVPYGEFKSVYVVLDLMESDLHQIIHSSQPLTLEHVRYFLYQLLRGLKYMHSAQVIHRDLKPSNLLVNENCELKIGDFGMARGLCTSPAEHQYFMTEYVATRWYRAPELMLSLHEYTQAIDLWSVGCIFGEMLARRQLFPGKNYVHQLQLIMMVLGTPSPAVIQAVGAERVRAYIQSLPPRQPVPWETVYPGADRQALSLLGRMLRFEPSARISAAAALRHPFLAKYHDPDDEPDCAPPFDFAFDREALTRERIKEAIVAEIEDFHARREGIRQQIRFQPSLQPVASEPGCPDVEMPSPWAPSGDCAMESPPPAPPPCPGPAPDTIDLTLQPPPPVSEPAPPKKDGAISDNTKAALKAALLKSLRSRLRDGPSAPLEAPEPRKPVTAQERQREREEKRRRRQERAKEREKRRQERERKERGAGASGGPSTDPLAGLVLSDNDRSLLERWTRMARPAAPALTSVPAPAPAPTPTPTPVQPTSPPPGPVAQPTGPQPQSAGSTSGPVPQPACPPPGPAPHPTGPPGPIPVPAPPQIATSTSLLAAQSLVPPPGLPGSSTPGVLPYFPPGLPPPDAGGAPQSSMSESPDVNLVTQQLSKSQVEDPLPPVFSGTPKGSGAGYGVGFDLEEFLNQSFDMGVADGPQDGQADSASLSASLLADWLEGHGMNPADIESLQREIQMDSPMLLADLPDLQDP

Consider `CC(C)(C)NC[C@H](O)COc1cccc2c1CCCC2=O`, for which, in [1], the survival was 3.08 (inactive). Moreover, in [2], the parasite load remaining was 68.1% (inactive). In [2], the viability worked out at 89.1%. Besides, the nuclear beta-catenin stimulation was 0% (inactive) in assay [3] (at 10 µM) and 0.3% in assay [3] (stimulation, at 2 µM). Besides, the insulin secretion stimulation in [4] is 3.7% (inactive). For the same compound, in [5], the viability decrease is 17.1% (inactive). Moreover, the tube area decrease in assay [6] was 1% (inactive). Besides, the GLP1 secretion stimulation in [7] was 8.6% (inactive). In addition, the inhibition of viability in assay [8] was 13.8% (inactive). Further, the results for the viability decrease (inhibition) in assay [9] and in [10] were -11.3% (inactive) and 2.7% (inactive), respectively. Moreover, the fold change in assay [11] (setting [17]) is 0.883 (inactive); in assay [11] (setting [18]) it was 1.03. The cell count was determined as 9340 in assay [11] (setting [19]) and 10600 in assay [11] (setting [20]). Also, the z-score in assay [12] (setting [21]) was 0.581 (inactive); in assay [12] (setting [22]), 0.045. Besides, the remaining NAD in [13] was 10 nM (inactive). Also, the luciferase signal in assay [14] was 88 AU (inactive).
With `COc1ccccc1O`, the parasite load remaining in assay [2] was 50.2% (inactive). Moreover, in assay [2], the viability worked out at 93.5%. Moreover, the nuclear beta-catenin stimulation in assay [3] (at 10 µM) was -1.7% (inactive); in assay [3] (stimulation, at 2 µM), 2.4%. For the same compound, the insulin secretion stimulation in assay [4] is 2.9% (inactive). Moreover, the viability decrease in assay [5] was -10.4% (inactive). Besides, in [6], the tube area decrease is -0.8% (inactive). Also, the GLP1 secretion stimulation in assay [7] is -3.6% (inactive). Moreover, the inhibition of viability in assay [8] was 3% (inactive). In addition, the viability decrease (inhibition) in [9] is 1.3% (inactive); in [10] it was -5.1% (inactive). Further, the results for the fold change in assay [11] (setting [17]) and in assay [11] (setting [18]) were 0.954 (inactive) and 1.02, respectively. The cell count in assay [11] (setting [19]) amounted to 10200; in [11] (setting [20]), 10700. Besides, the z-score in [12] (setting [21]) was 0.215 (inactive) and 0.0947 (inactive); in assay [12] (setting [22]), -0.0355 and -0.379; in assay [15], 0.615 (inactive). Further, the remaining NAD in [13] is 10 nM (inactive).
Regarding `OCCOCCN1CCN(C(c2ccccc2)c2ccc(Cl)cc2)CC1` (stereo not given), the fluorescence slope change in [16] is 127% (active). Further, in assay [1], the survival was 12.3 (inactive). Moreover, the parasite load remaining in [2] is 40.8% (inactive) and 106% (inactive). The viability in [2] is 45.3% and 147%. For the same compound, the nuclear beta-catenin stimulation in assay [3] (at 10 µM) is 3.6% (inactive); in [3] (stimulation, at 2 µM), 2.4%. The insulin secretion stimulation in assay [4] is 4.2% (inactive). The viability decrease in assay [5] was -78.9% (inactive). The tube area decrease in assay [6] is 28% (inactive). Besides, the GLP1 secretion stimulation in [7] is 13.3% (inactive). Moreover, the inhibition of viability in assay [8] is 38.2% (inactive). For the same compound, the results for the viability decrease (inhibition) in assay [9] and in assay [10] were 46.4% (inactive) and 14.4% (inactive), respectively. Also, the fold change in assay [11] (setting [17]) is 0.893 (inactive) and 0.907 (inactive) and 0.862 (inactive); in assay [11] (setting [18]) it was 1.48 and 0.309 and 0.812. Also, the cell count in [11] (setting [19]) is 8690 and 7710 and 8370; in assay [11] (setting [20]), 9730 and 8500 and 9700. In addition, the z-score in assay [12] (setting [21]) is -0.954 (inactive) and -0.244 (inactive) and -0.546 (inactive); in assay [12] (setting [22]), 0.434 and -0.172 and -0.069; in [15] it was -0.645 (inactive).
Consider `CCCC(=O)OCOC(=O)C1=C(C)NC(C)=C(C(=O)OC)C1c1cccc(Cl)c1Cl` (stereo not given), for which the nuclear beta-catenin stimulation in assay [3] (at 10 µM) was 15.7% (inactive); in assay [3] (stimulation, at 2 µM) it was 12.3%. The insulin secretion stimulation in [4] is 3.9% (inactive). Further, the viability decrease in assay [5] is -9.1% (inactive). Moreover, in [6], the tube area decrease is -4.1% (inactive). In addition, in assay [7], the GLP1 secretion stimulation is 5.1% (inactive). Also, the inhibition of viability in assay [8] was 25.4% (inactive). Further, the viability decrease (inhibition) in [9] is 6.5% (inactive); in [10], 14.3% (inactive). In addition, the fold change in assay [11] (setting [17]) is 0.959 (inactive) and 0.978 (inactive); in assay [11] (setting [18]), 0.415 and 0.463. In addition, the cell count in assay [11] (setting [19]) is 8260 and 7700; in [11] (setting [20]), 8610 and 7870. The z-score was 0.611 (inactive) and -0.319 (inactive) in assay [12] (setting [21]); -0.278 and 0.00408 in assay [12] (setting [22]); -1.31 (inactive) in assay [15].
